# Test results from PubChem BioAssay AID1347426 (Functional Genomics Laboratory (NCATS/FGL), 2020).
# The campaign covered roughly 31,000 sequences. About 1,400 (4.5%) were called active. The entries come from a sample that favours actives as a whole. Values without a mark were called inactive.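 How the source made its calls: active means median seed-adjusted z-score above 1 or below -1; inactive means the rest.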
# Experiment: Novel Modifiers of Survival Motor Neuron (SMN) Protein: Gene Identification via Genome-wide siRNA Screen
# Settings: HEK293T SMN2-luciferase reporter, siRNA knockdown, 72 h; actives lie on both sides
# Description: Spinal muscular atrophy (SMA) is the most common neuromuscular autosomal recessive disorder and one of the leading genetic causes of infant death. SMA results from mutations inducing loss of function or deletion in the survival of motor neuron-1 gene (SMN1), leading to deficiency of the survival motor neuron (SMN) protein. Although a second nearly identical gene, SMN2, is retained in humans, its expression primarily produces an aberrantly spliced isoform that is largely unstable and quickly degraded. We performed a genome-wide RNAi screen using a cell-based reporter assay to identify genes and pathways that modulate SMN protein stability. The screen identified over 200 genes that led to the greatest increase or decrease in luciferase expression.
# Using HEK293T cells stably expressing a luciferase reporter that combines the promoter and splicing based cassettes in tandem with the major portion of the native SMN2 cDNA with luciferase, we performed a genome-wide RNAi screen to identify modulators of SMN protein levels. Luciferase is expressed when full-length SMN protein is generated with luminescence signal proportional to SMN protein levels. Our luciferase-based reporter assay was used to screen Ambion Silencer Select Human Druggable Genome siRNA library (10418 genes, 3 unique siRNAs per gene) using lipid-based reverse transfection.
# Briefly, 1 pmol of each siRNA was spotted to a well of a 384-well plate (Corning, Corning, NY) and 20 microL of serum-free DMEM containing […] of Lipofectamine RNAiMax (Life Technologies, Carlsbad, CA) was then added to each well. Transfected cells were maintained at 37 degrees C in 5% CO2 for 72 hours, 20 microL of ONE-Glo Reagent (Promega) was added to wells for luciferase quantification. Raw luminescence reads were normalized to Ambion(R) Silencer(R) Negative Control #2 siRNA, then log10 transformed. A robust statistical measure of median absolute deviation (MAD) to standardize siRNA activities from each screen. Common Seed Analysis was used to help prioritize clean hits as opposed to those appearing to arise from seed based off-target effects. Candidate modulators were defined as the genes having a MAD score greater than 1.0 or less than -1.0.
row,Sequence,median seed-adjusted z-score
1,GCACGAUUACUACUACCGATT against PNPLA1,0.00692
2,CUGCAGUUCUUAAUACGAATT against PSMD1,-1.61 (active)
3,GUGUCUGGAUUUUCACUGATT against F11,-0.0319
4,GCCUUAGUGUGCCUCCCAATT against APLN,0.0181
5,GGAAUGGACUCAGUGAUCATT against PFTK1,0.088
6,GAGCCUCUAUUAAUGGACATT against RASSF6,-0.592
7,CACUGUAACGACUUCCUUATT against CCIN,0.0472
8,GCUUCUACCUUUACACGGATT against PDE1A,0
9,GGAACGGGCUGGAGUUAAATT against FUBP1,-1.52 (active)
10,GCUAUGUCAUCACUACCAATT against KCNAB3,0.0697
11,GGUCCGAUGUUACGUCUAATT against TIGD4,-0.553
12,UCGUGGUUGUUAAUUUGAATT against CSNK1E,-0.796
13,GCCUGGAUGAAUUCGAUUATT against UBE4A,-0.285
14,GAUUCUACUGUCUUACUAATT against HIATL1,0.327
15,GCUUCUCUUUGAAUACCCATT against KCNA2,-1.03 (active)
16,AGUUUGAUGUUAUCAAUCUTT against PRKAG1,0.431
17,ACAUCUCACGGAUCCUUAATT against PAX4,0.0811
18,CAUCUGACCCUAACUGAAATT against ZMYND10,0.255
19,ACAACGUGGUGAGAUGCAATT against LOXL1,0.0435
20,AGCUACUAGUGGAGCAGAATT against BAT1,-1.49 (active)
21,GAGUCUGCGUUAUCGACAATT against TPR,-1.03 (active)
22,GCGAUGAAAUUGUCGUGUATT against MAP3K9,-0.498
23,CCCAAGAAAUAUUAACAUUTT against AP3S1,0.787
24,GCAGAGUCACUUUGACAAUTT against CHRNG,0.221
25,GCCCAUCGUGCUUAAAGAATT against RASA3,0.0056
26,CGAUAACGACAGUAAAUCATT against CACNA2D1,-0.541
27,ACAUGAUCAUCAGUGUGAATT against FABP4,0.227
28,CUCUCUUCGUAGAUCAAGATT against SFRS7,0.44
29,AGGAGAUUCUGAACAGGCUTT against GPR26,-1.33 (active)
30,ACUGAAAGCUGAUUAAUUATT against KLK2,0.0716
